Results on five compounds are retold here after PubChem BioAssay.

A short description of test [1]: small molecules captured by biotinylated probe aFSTL3 – biochemical, small-molecule microarray, fluorescence 635/667, stem cell growth factor project, primary screen (AID 1064).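 Further: measures binding of the biotinylated anti-FSTL3 antibody to printed compounds.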 Particulars: higher = more signal.
Test [2] is described as follows: binders from COS7 lysate, DM2A8 probe, primary screen, torsin A project, cell lysate, small-molecule microarray, fluorescence 635/667 (AID 1065). As to conditions: higher = more signal, COS7 lysate expressing mutant human TOR1A.
A short description of test [3]: small molecules captured by biotinylated probe aFGF2 – biochemical, small-molecule microarray, fluorescence 635/667, stem cell growth factor project, primary screen (AID 1067).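 Further: measures binding of biotinylated aFGF2 protein to printed compounds on slides; z-score merges feature fluorescence and signal-to-noise across triplicate slides.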 As to conditions: higher = more signal.
The nature of test [4]: small molecules captured by biotinylated probe aFGF10 – biochemical, small-molecule microarray, fluorescence 635/667, stem cell growth factor project, primary screen (AID 1071).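 Further: score merges 667 nm spot intensity and signal to noise from triplicate slides.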 As to conditions: higher = more signal.
In test [5] the target is Neurogenic locus notch homolog protein 2 (Homo sapiens) (UniProt Q04721). Kind of test: small molecules binding Notch2 protein – biochemical, small-molecule microarray, 635 nm fluorescence, stem cell growth factors, primary screen (AID 1073). As to conditions: higher = more signal.
Test [6] concerns the target Pro-neuregulin-1, membrane-bound isoform (Homo sapiens) (UniProt Q02297). In words: small molecules binding neuregulin-1 protein – biochemical, small-molecule microarray, fluorescence 635/667, psychiatric disease protein project, primary screen (AID 1075).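 Further: score combines 667 nm spot fluorescence with signal to noise.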 Particulars: NRG1 binding, 635 nm fluorescence, higher = more signal.
Test [7] relates to Neuregulin-1 EGF-like domain. Kind of test: small molecules binding NRG1 EGF domain – biochemical, small-molecule microarray, 635 nm fluorescence, primary screen (AID 1081).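 Further: binding of the protein to compounds printed on small-molecule microarray slides.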 As to conditions: higher = more signal.
Test [8] in a line: FRG1 expression reporter modulators in myotubes – cell-based, C2C12 myotubes, firefly/Renilla luciferase, luminescence, FRG1 inhibition for FSHD, primary screen (AID 1084). Particulars: FRG1 promoter luciferase, higher = more signal, called active from +8 up or from −8 down.
The nature of test [9]: small molecules captured by biotinylated probe aFST – biochemical, small-molecule microarray, fluorescence 635/667, stem cell growth factor project, primary screen (AID 1086).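 Further: score merges 667 nm fluorescence with signal-to-noise of each printed compound spot.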 Particulars: higher = more signal.
A short description of test [10]: binders of probe aHhip on microarray, primary screen, stem cell growth factor project, biochemical, small-molecule microarray, fluorescence 635/667 (AID 1087).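 Further: score merges spot fluorescence at 667nm with spot signal to noise ratio.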 As to conditions: higher = more signal.
The subject of test [11] is PRMT1 (protein arginine N-methyltransferase 1). Kind of test: small molecules binding arginine methyltransferase PRMT1 – biochemical, small-molecule microarray, 635 nm fluorescence, primary screen (AID 1088).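 Further: binding of Prmt1 protein to compounds spotted on small-molecule microarray slides.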 Particulars: higher = more signal.
Test [12] can be described thus: growth effects on S. cerevisiae YJM789 – YJM789 clinical isolate, OD600, 24 h, basal, primary screen (AID 1089).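 Further: growth of clinical yeast isolate S. cerevisiae YJM 789 seeded 1000 cells per well; test concentration not given here.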 As to conditions: higher = more signal, called active from +8 up or from −8 down.
Test [13] in a line: S. pombe growth modifiers, basal conditions – strain 972, OD600, 24 h, no modulator, primary screen (AID 1090).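 Further: basal condition with compound alone and no growth modifier present; test concentration not given here.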 As to conditions: S. pombe 972 growth, higher = more signal, called active from +8 up or from −8 down.
The nature of test [14]: budding yeast growth modifiers under rapamycin – strain BY4716, OD600, 96 h, primary screen (AID 1091). Further: test concentration not given here. As to conditions: S. cerevisiae BY4716 + rapamycin, higher = more signal, called active from +8 up or from −8 down.
Test [15] addresses Torsin-1A-interacting protein 2 (Homo sapiens) (UniProt Q8NFQ8). In words: small molecules binding lysate-expressed LULL1 – cell lysate, human LULL1 lysate, 635/667 nm fluorescence, primary screen (AID 1092).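 Further: score merges per-feature 667 nm fluorescence with signal-to-noise.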 Particulars: small-molecule microarray, hLULL1 lysate binding, 635 nm fluorescence; higher = more signal.
A short description of test [16]: optical density change of DRC41 E. coli – strain DRC41, OD650, 24 h, E. coli filamentation project, primary screen (AID 1093).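 Further: MC1000 strain lacking acrAB efflux and sulA so SOS filamentation is blocked; test concentration not given here.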 Particulars: E. coli DRC41 growth, higher = more signal, called active from +8 up or from −8 down.
A short description of test [17]: probe aLefty2 binding to arrayed compounds – biochemical, biotinylated probe, 635/667 nm fluorescence, primary screen (AID 1094).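 Further: score merges spot fluorescence near 667 nm with spot signal-to-noise ratio.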 Particulars: small-molecule microarray, higher = more signal.
Test [18] relates to Noggin (protein binding on small-molecule microarray). Kind of test: small molecules binding Noggin protein – biochemical, 635/667 nm fluorescence, primary screen (AID 1095).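 Further: score merges 667 nm feature fluorescence with signal to noise over triplicate slides.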 As to conditions: 635 nm fluorescence, higher = more signal.
Test [19] deals with Neurogenic locus notch homolog protein 3 (Homo sapiens) (UniProt Q9UM47). Kind of test: small molecules binding NOTCH3 protein – biochemical, 635/667 nm fluorescence, primary screen (AID 1096). Particulars: small-molecule microarray, 635 nm fluorescence, higher = more signal.
Test [20] can be described thus: probe aEGFR binding to arrayed compounds – biochemical, biotinylated probe, 635/667 nm fluorescence, primary screen (AID 1097).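 Further: probe is a biotinylated anti-EGFR antibody binding compounds printed on slides; score combines fluorescence near 667 nm and signal to noise of each spot.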 Particulars: small-molecule microarray, higher = more signal.

Each structure is given as a SMILES string. Calls of active or inactive are those of the source.

Chain of Pro-neuregulin-1, membrane-bound isoform (Homo sapiens) (Q02297 whole entry, looked up, the tested form may be a part, canonical isoform): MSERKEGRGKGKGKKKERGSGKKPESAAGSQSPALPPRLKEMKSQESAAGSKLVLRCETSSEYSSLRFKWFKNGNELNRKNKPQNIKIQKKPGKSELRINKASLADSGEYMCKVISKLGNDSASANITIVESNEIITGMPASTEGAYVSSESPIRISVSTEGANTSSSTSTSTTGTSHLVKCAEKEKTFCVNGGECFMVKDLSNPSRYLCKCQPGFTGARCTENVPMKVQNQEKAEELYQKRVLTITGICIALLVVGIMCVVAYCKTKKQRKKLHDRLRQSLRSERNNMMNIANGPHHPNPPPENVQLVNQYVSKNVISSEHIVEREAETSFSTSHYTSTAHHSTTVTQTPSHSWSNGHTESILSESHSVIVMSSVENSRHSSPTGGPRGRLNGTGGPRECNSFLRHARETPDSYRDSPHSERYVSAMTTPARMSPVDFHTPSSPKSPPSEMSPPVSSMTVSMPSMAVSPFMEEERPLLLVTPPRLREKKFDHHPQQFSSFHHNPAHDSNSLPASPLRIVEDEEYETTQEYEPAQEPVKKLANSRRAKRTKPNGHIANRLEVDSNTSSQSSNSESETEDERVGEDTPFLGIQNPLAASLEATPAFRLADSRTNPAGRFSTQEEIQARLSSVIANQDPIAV
Chain of Neurogenic locus notch homolog protein 2 (Homo sapiens) (Q04721 whole entry, looked up, canonical isoform): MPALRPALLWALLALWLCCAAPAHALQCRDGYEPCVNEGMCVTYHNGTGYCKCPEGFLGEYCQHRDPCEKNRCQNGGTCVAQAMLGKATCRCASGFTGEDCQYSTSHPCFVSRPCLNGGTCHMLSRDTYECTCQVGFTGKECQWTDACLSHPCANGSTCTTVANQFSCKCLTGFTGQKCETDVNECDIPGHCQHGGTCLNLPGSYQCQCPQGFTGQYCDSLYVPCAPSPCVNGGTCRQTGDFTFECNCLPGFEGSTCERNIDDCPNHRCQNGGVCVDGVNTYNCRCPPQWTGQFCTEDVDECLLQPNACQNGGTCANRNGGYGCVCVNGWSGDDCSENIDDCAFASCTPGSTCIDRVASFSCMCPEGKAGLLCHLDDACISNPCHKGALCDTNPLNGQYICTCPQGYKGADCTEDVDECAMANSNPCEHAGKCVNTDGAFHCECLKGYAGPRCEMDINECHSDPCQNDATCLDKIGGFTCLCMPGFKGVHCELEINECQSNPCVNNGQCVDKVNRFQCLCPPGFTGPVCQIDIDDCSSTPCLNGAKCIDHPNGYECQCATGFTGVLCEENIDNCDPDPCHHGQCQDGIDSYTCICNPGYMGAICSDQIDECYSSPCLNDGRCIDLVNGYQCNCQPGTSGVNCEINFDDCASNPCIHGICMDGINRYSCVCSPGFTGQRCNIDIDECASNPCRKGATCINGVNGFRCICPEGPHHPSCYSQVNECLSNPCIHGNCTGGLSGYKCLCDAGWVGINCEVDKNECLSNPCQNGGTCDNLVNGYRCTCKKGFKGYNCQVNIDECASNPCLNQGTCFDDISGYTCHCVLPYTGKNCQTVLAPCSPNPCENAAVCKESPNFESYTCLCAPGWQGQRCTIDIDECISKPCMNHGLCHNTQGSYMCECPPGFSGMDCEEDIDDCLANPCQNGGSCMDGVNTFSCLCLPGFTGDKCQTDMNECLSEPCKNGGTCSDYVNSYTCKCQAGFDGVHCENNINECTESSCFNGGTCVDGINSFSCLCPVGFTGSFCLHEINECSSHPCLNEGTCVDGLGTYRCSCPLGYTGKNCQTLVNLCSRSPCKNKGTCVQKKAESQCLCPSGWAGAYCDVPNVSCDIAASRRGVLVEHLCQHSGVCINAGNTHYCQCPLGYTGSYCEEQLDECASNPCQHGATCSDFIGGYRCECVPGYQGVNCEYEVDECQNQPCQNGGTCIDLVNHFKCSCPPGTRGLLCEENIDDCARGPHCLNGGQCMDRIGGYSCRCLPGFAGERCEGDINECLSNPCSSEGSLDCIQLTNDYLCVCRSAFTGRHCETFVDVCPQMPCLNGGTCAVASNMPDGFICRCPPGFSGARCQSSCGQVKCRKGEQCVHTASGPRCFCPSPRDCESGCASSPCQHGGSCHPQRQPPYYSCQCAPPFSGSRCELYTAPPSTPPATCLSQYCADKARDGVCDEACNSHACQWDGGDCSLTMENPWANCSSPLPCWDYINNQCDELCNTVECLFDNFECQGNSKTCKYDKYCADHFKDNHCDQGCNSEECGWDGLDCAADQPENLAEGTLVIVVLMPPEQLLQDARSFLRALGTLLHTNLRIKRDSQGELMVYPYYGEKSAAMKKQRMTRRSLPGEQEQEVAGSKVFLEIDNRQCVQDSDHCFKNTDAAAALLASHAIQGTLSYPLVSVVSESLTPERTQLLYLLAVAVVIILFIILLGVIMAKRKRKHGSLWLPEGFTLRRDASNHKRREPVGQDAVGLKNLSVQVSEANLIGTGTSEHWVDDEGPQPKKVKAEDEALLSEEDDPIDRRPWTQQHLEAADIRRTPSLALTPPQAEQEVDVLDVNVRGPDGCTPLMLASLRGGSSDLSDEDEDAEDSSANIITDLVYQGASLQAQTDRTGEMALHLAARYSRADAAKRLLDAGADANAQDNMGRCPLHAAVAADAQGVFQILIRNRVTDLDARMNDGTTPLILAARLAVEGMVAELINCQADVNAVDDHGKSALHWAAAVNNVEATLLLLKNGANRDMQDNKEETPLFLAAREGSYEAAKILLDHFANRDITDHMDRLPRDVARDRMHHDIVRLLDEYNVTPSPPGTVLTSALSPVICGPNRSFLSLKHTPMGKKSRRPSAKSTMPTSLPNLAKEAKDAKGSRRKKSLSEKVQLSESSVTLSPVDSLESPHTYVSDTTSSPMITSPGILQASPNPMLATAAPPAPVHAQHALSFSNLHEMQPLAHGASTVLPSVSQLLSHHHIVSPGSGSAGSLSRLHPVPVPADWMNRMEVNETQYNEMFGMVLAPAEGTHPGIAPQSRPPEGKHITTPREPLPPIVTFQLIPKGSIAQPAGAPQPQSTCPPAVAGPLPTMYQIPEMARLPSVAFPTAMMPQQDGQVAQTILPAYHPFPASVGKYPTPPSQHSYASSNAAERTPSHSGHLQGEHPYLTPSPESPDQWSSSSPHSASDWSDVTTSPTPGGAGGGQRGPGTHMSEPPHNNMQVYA
Chain of Torsin-1A-interacting protein 2 (Homo sapiens) (Q8NFQ8 whole entry, looked up): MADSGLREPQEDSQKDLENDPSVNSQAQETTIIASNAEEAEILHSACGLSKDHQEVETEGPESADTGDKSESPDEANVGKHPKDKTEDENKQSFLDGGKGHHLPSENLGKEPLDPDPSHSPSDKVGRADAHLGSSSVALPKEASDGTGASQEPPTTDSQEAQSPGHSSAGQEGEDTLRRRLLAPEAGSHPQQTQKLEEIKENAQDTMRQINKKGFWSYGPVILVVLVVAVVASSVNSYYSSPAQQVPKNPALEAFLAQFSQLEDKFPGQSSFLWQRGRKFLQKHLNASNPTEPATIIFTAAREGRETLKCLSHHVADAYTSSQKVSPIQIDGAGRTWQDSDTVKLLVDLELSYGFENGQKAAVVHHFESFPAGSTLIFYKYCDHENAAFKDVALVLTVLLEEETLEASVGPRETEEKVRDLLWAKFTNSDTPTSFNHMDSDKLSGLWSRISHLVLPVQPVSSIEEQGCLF

Take `CN(C)CCCC[C@@H]1NC(=O)[C@@H]2C[C@H](C(=O)NCCCCCN)[C@H](c3cccc(OCCO)c3)N2C1=O`: the composite z-score in test [1] was -0.439; in test [2], 1.75; in test [3], -0.121; in test [4], 0.549; in [5], 0.549; in test [6], 1.09. Further, the composite z-score was 1.35 in [7]; 0.153 in test [9]; 0.0722 in [10]; 1.32 in [11]; 1.96 in [15]; -0.0592 in [17]. The composite z-score is 1.17 in test [18], 1.04 in [19] and -0.0943 in test [20]. Moreover, the z-score in test [8] was -1.02 (inactive); in test [12] it was -5.45 (inactive); in test [13], -3.9 (inactive); in test [14], -0.962 (inactive); in [16], 2.65 (inactive).
`COc1cc(CO)cc(I)c1O[C@H]1C=C(C(=O)NCCO)C[C@@H]2O[C@H]12`: the composite z-score is 0.167 in test [1]; 0.622 in test [2]; -0.111 in [3]; 0.251 in test [4]; 0.864 in test [5]; 0.366 in [6]. In addition, the composite z-score is 1.46 in test [7]; 0.164 in [9]; -0.199 in test [10]; 1.56 in [11]; 2.63 in test [15]; 0.17 in [17]. Also, the composite z-score in [18] turned out to be 2.32; in test [19], 1.07; in test [20], 0.0018. Besides, the z-score in [8] was -1.44 (inactive); in test [12], 0.111 (inactive); in test [13], -6.47 (inactive); in test [14] it was -1.42 (inactive); in test [16], -0.0097 (inactive).
Regarding `COc1ccc([Si](C)(C)[C@H]2[C@H](CCO)O[C@@]3(C(=O)N(Cc4ccc(NC(=O)[C@H](C)O)cc4)c4ccccc43)[C@@H]2C)cc1`, the composite z-score in test [1] was -0.184; in [2] it was 0.485; in test [3] it was -0.0508; in test [4] it was 0.663; in test [5], 1.19; in test [6] it was 1.54. For the same compound, the composite z-score in [7] was 1.19; in [9], 0.292; in test [10], 0.0401; in [11], 1.58; in [15], 2.19; in [17] it was -0.142. In addition, the composite z-score was 0.862 in test [18], 0.762 in test [19] and 0.0337 in test [20]. The z-score is -4.06 (inactive) in test [8]; 2.39 (inactive) in test [12]; -1.36 (inactive) in [13]; 4.78 (inactive) in test [14]; 1.38 (inactive) in test [16].
On to `CC(C)(C)N1CC=CC23O[C@@H]4C=CCOC(=O)[C@@H]4[C@H]2C(=O)N(CCO)[C@@H]3C1=O` (stereo not given in full), for which the composite z-score is 0.56 in test [1]; -0.483 in test [2]; -0.206 in test [3]; -0.437 in [4]; -0.638 in test [5]; 1.87 in [6]. Besides, the composite z-score is 1.66 in test [7]; -0.633 in test [9]; -0.274 in [10]; 0.717 in [11]; 1.34 in test [15]; -0.284 in test [17]. Moreover, the composite z-score in test [18] is -1.6; in test [19], -0.337; in test [20], -0.205. Moreover, the z-score in test [8] was 0.639 (inactive); in test [12], 0.573 (inactive); in test [13] it was -0.0445 (inactive); in [14] it was 0.514 (inactive); in test [16], -0.594 (inactive).
Regarding `CCOC(=O)C[C@H]1[C@H](OC(=O)c2ccccc2-c2ccccc2)[C@@H](NC(=O)C2CCCCC2)c2cc(OCCCO)ccc2N1C(=O)c1ccc2ccccc2n1`, the composite z-score in test [1] was -0.484; in test [2] it was 0.0817; in test [3], -0.0594; in test [4], 0.53; in test [5] it was 0.813; in test [6] it was 0.388. Further, the composite z-score is 0.825 in test [7]; 0.512 in test [9]; -0.0296 in test [10]; 1.39 in test [11]; 1.34 in test [15]; 0.0569 in test [17]. In addition, the composite z-score in [18] was found to be 0.431; in test [19], 0.89; in test [20], 0.0754. The z-score in test [8] was 0.396 (inactive); in test [12], 0.362 (inactive); in test [13], 0.233 (inactive); in test [14], 0.495 (inactive); in test [16] it was -1.06 (inactive).
